47 compounds from ChEMBL document CHEMBL3433997, “St. Jude Leishmania screening dataset” (2016) can be followed below.

What all share (assay type): functional
In assay [1] the target is Solute carrier family 2, facilitated glucose transporter member 1 (Homo sapiens) (UniProt P11166). Put plainly: ST_JUDE_LEISH: Cytotoxicity at 2uM final concentration against transgenic Leishmania Mexicana promastigotes LmGLUT1 that are glucose transport deficient and complemented with the human glucose transporter GLUT1. Activity is measured by DNA content using SYBR green in vitro.

Assay [2] addresses Hexose transporter 1 (Plasmodium falciparum) (UniProt O97467). Put plainly: ST_JUDE_LEISH: Cytotoxicity at 2uM final concentration against transgenic Leishmania Mexicana promastigotes LmPfHT that are glucose transport deficient and complemented with the Plasmodium falciparum hexose transporter. Activity is measured by DNA content using SYBR green in vitro.
The target of assay [3] is Glucose transporter (Leishmania mexicana) (UniProt O61059). Put plainly: ST_JUDE_LEISH: Cytotoxicity at 2uM final concentration against transgenic Leishmania Mexicana promastigotes LmGT2 that are glucose transport deficient and complemented with the L. Mexicana glucose transporter 2. Activity is measured by DNA content using SYBR green in vitro.

As usually defined, the inhibition is the change of the read-out against control, counted positive when it falls.

Sequence of Solute carrier family 2, facilitated glucose transporter member 1 (Homo sapiens) (P11166 whole entry): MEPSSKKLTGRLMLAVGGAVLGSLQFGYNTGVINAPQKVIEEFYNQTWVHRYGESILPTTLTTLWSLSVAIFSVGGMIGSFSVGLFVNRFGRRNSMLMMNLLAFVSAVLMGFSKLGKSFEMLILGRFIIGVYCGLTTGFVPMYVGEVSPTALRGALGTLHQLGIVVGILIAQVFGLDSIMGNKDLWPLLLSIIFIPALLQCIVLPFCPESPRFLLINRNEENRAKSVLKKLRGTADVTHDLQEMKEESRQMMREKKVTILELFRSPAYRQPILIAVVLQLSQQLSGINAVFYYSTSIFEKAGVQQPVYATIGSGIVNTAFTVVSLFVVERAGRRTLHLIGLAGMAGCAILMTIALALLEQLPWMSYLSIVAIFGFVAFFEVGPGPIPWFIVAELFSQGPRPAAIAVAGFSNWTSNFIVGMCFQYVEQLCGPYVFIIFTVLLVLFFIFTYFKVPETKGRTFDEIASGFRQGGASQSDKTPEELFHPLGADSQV

Consider `Cc1cc(N[C@@H](Cc2ccccc2)C(=O)NCc2cccs2)nc(NCCc2ccccn2)n1`, for which the inhibition in assay [1] stood at 6.58%; in assay [2], 3.27%; in assay [3] it was 1.45%.
The matching figures for `CCc1cn2c3c(cc(C(=O)N[C@@H](Cc4cccc(Cl)c4)[C@H](O)CNC4CCOCC4)cc13)N(C)S(=O)(=O)CC2`: 2.87%, -0.33% and 1.44%.
`CC(CN1CCN(C)CC1)C(=O)Nc1ccc(-c2cccc(-c3nc4cc(C(F)(F)F)ccc4[nH]3)c2)cc1` (stereo unspecified): the inhibition in assay [1] was -0.51%; in assay [2], 0.32%; in assay [3], -2.84%.
For `Cc1ccc(CCC(C)NCC(O)c2cccc(C(F)(F)F)c2)cc1` (stereo unspecified) the same measures were -0.37%, 0.53% and 0.17%.
For `COc1ccccc1N1CCN(CCCCNC(=O)c2ccc(NC(=O)c3ccc(C(F)(F)F)cc3)cc2)CC1` the same measures were -0.92%, -0.29% and -0.69%.
Consider `CN(C(=O)/C=C/c1cc(C(F)(F)F)ccc1F)C1CCN(CCCCCNC(=O)/C=C/c2ccc(Cl)c(Cl)c2)C1` (stereo unspecified), for which the inhibition in assay [1] was 0.02%; in assay [2] it was 1.48%; in assay [3], 1.37%.
Take `Cc1cc(=NN=Cc2ccccn2)c2cc(C(F)(F)F)ccc2[nH]1`: the inhibition in assay [1] was -0.43%; in assay [2] it was -1.03%; in assay [3], -1.17%.
For `O=C(Nc1cccc(CN2CCN(C(=O)c3cccs3)CC2)c1)c1cccs1`, the inhibition in assay [1] is 2.53%; in assay [2], 2.59%; in assay [3] it was 2.26%.
With `COc1ccc2c(-c3ccccc3)noc2c1`, the values for the inhibition in assay [1], in assay [2] and in assay [3] were 0.37%, 0.1% and 1.42%, respectively.
Take `O=S1(=O)NC2(CCN(CCc3ccc(Cl)cc3)CC2)Nc2cc(F)cc(F)c21`: the results for the inhibition in assay [1], in assay [2] and in assay [3] were 7.66%, 8.79% and 7.55%, respectively.
For `NC(=O)c1cccc(C(=O)Nc2cccc(-c3cccc(-c4nc5ccccc5[nH]4)c3)c2)c1` the same measures were 5.87%, 5.18% and 4.03%.
For `CCOc1cc2ncnc(Nc3cc(Cl)c(Cl)c(Cl)c3)c2cc1OCC` the same measures were 0.38%, 1.95% and 1.59%.
For `CCc1c[nH]c2c(N(c3ccccc3)S(C)(=O)=O)cc(C(=O)N[C@@H](Cc3ccccc3)[C@H](O)CNC(C)(C)CCCC(C)C)cc12` the same measures were 0.74%, 1.65% and 0.18%.
Turning to `CCn1c2c(c(=N)c3ccccc31)CCC2`, the inhibition was -0.78% in assay [1], -2.72% in assay [2] and -1.61% in assay [3].
As for `Fc1ccc2ncc(Cl)c(CCN3CCC(NCc4cc5c(cn4)OCCO5)CC3)c2c1`, the inhibition in assay [1] is 11%; in assay [2] it was 11.7%; in assay [3], -0.41%.
The matching figures for `COc1ccc(Nc2nccc(NCC(O)c3cccc(C(F)(F)F)c3)n2)cc1` (stereo unspecified): 1.24%, 2.47% and -1.44%.
The matching figures for `OC(CNc1ccnc(Nc2ccccc2)n1)c1ccc(C(F)(F)F)cc1` (stereo unspecified): 5.97%, 5.69% and 1.23%.
For `Cc1c(NC(=O)COc2ccc(Cl)cc2C(=O)c2cc(F)cc(C(F)(F)F)c2)ccc2ncsc12` the same measures were 9.85%, 9.17% and 7.93%.
`O=S(=O)(Nc1ccc2nccc(N3CCNCC3)c2c1)c1ccc2oc3ccccc3c2c1`: the results for the inhibition in assay [1], in assay [2] and in assay [3] were 4.08%, 6.5% and 5.02%, respectively.
For the compound `CCCCCn1c(Sc2ccc(C#N)c([N+](=O)[O-])c2)nnc1-c1ccc(Cl)cc1`, the inhibition in assay [1] was determined as 4.31%; in assay [2], 4.27%; in assay [3], 0.12%.
Consider `Cc1cc(N(C)C)nc(Nc2ccc(NC(=O)COc3ccccc3)cc2)n1`, for which the inhibition is 2.72% in assay [1], 7.92% in assay [2] and -2.15% in assay [3].
In the case of `COc1ccc(Oc2ccc(Nc3ccnc4ccc(C(F)(F)F)cc34)cc2)cc1OC`, the inhibition was 7.8% in assay [1], 6.26% in assay [2] and 12.3% in assay [3].
`N#Cc1ccc(CN2CCC(Oc3ccc(NC(=O)c4ccsc4)cc3Cl)C2)cc1` (stereo unspecified): the inhibition is 8.19% in assay [1], 11.8% in assay [2] and 8.45% in assay [3].
For `CCOCCCNc1sc(S(=O)(=O)c2ccccc2)nc1S(=O)(=O)c1ccc(C)cc1` the same measures were 8.93%, 8.79% and 9.56%.
With `O=C(Nc1ccc(CN2CCCCC2)cc1)c1ccc(COc2ccc([N+](=O)[O-])cc2)o1`, the inhibition in assay [1] was found to be 4.55%; in assay [2], 3.4%; in assay [3], 0.44%.
For `Cc1[nH]c(C)c(-c2ccc(OCCCCSc3ccncc3)cc2)c(=O)c1Br` the same measures were 8.71%, 6.45% and 8.94%.
On to `CCc1ccccc1N1CCN(CCCCNC(=O)c2ccc(NC(=O)c3ccc(Cl)cc3)cc2)CC1`, for which the inhibition was 2.51% in assay [1], 2.19% in assay [2] and 0.44% in assay [3].
The matching figures for `COc1ccc(NC(=O)[C@H](CC(C)C)Nc2cc(C)nc(NCCc3ccccc3)n2)cc1`: 3.57%, 3.69% and 1.94%.
The matching figures for `C[C@H](Nc1nc(C(Oc2ccccc2)c2ccccc2)nc2[nH]ncc12)c1ccccc1` (stereo partly specified): 3.69%, 1.72% and 0.54%.
For `CCCCCCCn1c(=N)n(CC(O)c2ccc(Cl)c(Cl)c2)c2ccccc21` (stereo unspecified) the same measures were 8.14%, 7.92% and 13.2%.
On to `CO/C(=C\C=C\c1cc2cc(Cl)c(Cl)cc2[nH]1)C(=O)NCCCN1CCN(c2cccc(CCO)c2)CC1`, for which the inhibition is -0.14% in assay [1], 1.35% in assay [2] and -0.1% in assay [3].
For the compound `O=C(Nc1cccc(F)c1)N[C@H]1CCN(CCCCCNC(=O)C2CC2c2ccc(Cl)c(Cl)c2)C1` (stereo partly specified), the inhibition was 4.75% in assay [1], 3.61% in assay [2] and 0.83% in assay [3].
As for `COc1ccc(NC(=O)/C=C/c2ccccc2Cl)cc1OCCN1CCC(N2CCCC2)CC1`, the inhibition in assay [1] is 2.99%; in assay [2] it was 3.87%; in assay [3] it was 4.44%.
For `COc1ccc2nccc([C@@H](O)CN3CCC(NCCOc4cccc(F)c4F)CC3)c2c1` the same measures were 4.54%, 4.96% and -0.41%.
For `Fc1cccc(C=NN=c2cc[nH]c3ccccc23)c1` the same measures were 9.03%, 6.41% and 6.88%.
`CCOC(=O)c1c(-c2ccccc2)nc2c(sc3ccccc32)c1O`: the inhibition in assay [1] was 5.5%; in assay [2], 5.15%; in assay [3], 5.35%.
In the case of `O=C(/C=C/c1ccc(Cl)c(Cl)c1)NCCCCCN1CCCC(C(=O)Nc2ccc(Cl)c(Cl)c2)C1` (stereo unspecified), the inhibition in assay [1] is -0.31%; in assay [2], -1.19%; in assay [3] it was -0.96%.
With `COc1ccc(CCNc2nc(NCCc3cnc[nH]3)nc(NCc3cccc4ccccc34)n2)cc1OC`, the inhibition in assay [1] came out at 7.46%; in assay [2], 10.1%; in assay [3] it was 4.1%.
The matching figures for `Oc1ccc(CCNc2nc(NCCCOc3ccccc3-c3ccc(C(F)(F)F)cc3)nc(N3CCNCC3)n2)cc1`: -0.03%, -1.9% and -0.21%.
On to `O=C(Nc1ccc(OC2CCN(Cc3ccccc3)C2)c(Cl)c1)c1cccs1` (stereo unspecified), for which the results for the inhibition in assay [1], in assay [2] and in assay [3] were 1.18%, 1.06% and 1.66%, respectively.
The matching figures for `COc1ccc2nccc([C@@H](O)CN3CCC(NCc4ccc5c(c4)nnn5C(C)C)CC3)c2c1`: 18.3%, 20.9% and 5%.
For the compound `N=C(N)c1ccc(-c2cc3ccc(C(=N)N)cc3[nH]2)cc1`, the inhibition in assay [1] amounted to 62.9%; in assay [2], 62.2%; in assay [3] it was 52.2%.
For `COc1ccc2nccc([C@@H](O)CN3CCC(NC(=O)/C=C/c4ccc(F)c5ccccc45)CC3)c2c1` the same measures were 8.56%, 5.8% and 5.26%.
For `CC1(C)CN(CCC2CCC(NC(=O)/C=C/c3ccccc3F)CC2)Cc2ccc(C#N)cc21` (stereo unspecified) the same measures were 3.59%, 1% and 1.48%.
For `Cc1cc(NC(c2ccc(Cl)cc2)c2ccc3cccnc3c2O)no1` (stereo unspecified) the same measures were 16.6%, 22.8% and 6.2%.
Take `Cc1ccc2[nH]c3c(NCCN(C)C)ncnc3c2c1`: the inhibition is 0.53% in assay [1], 1.24% in assay [2] and -0.07% in assay [3].
Turning to `COc1ccc2ncc(F)c(CCN3CCC(NCc4cc(Br)c5c(c4)OCCO5)CC3)c2n1`, the inhibition amounted to 18.9% in assay [1], 31.4% in assay [2] and 14.3% in assay [3].
